Active and inactive are the calls of the source. Unless noted, how the calls were made is not given here.
Assays:
[1] = compounds binding Alexa647 anti-His antibody – biochemical, small-molecule microarray, 635 nm fluorescence, artefact control for SMM control protein annotation, primary screen (AID 1128); settings: higher = more signal;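 further: score merges feature fluorescence with signal-to-noise for each printed compound spot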
[2] = test system: Human papillomavirus type 1a E7 protein (residues 1-88); experiment: HPV1a E7 small-molecule binders, primary screen, biochemical, small-molecule microarray, residues 1-88, 635 nm (AID 1129); settings: small-molecule microarray binding, fluorescence 635 nm; higher = more signal
[3] = biological target: Focal adhesion kinase 1 (Homo sapiens) (UniProt Q05397); experiment: PTK2 protein binding on printed compound slides – biochemical, small-molecule microarray, 635/667 nm fluorescence, BSA, DTT, primary screen (AID 1130); settings: 635 nm fluorescence, higher = more signal;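 further: composite of spot emission at 667 nm and signal to noise over triplicate slides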
[4] = test system: Fibrinogen (Alexa647-labelled); experiment: Alexa647-fibrinogen binding to printed small molecules – biochemical, small-molecule microarray, 635/667 nm fluorescence, artefact control for SMM control-protein annotation, profiling panel (AID 1131); settings: fibrinogen-A647 binding fluorescence, higher = more signal;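 further: z-score merges 667 nm fluorescence with per-spot signal-to-noise over triplicate slides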
[5] = biological target: Follistatin (Homo sapiens) (UniProt P19883); experiment: FST protein binding to printed compounds – biochemical, small-molecule microarray, 635/667 nm fluorescence, primary screen (AID 1132); settings: 635 nm fluorescence, higher = more signal
[6] = biological target: Fibroblast growth factor 2 (Homo sapiens) (UniProt P09038); experiment: basic fibroblast growth factor binding to printed compounds – biochemical, small-molecule microarray, 635/667 nm fluorescence, primary screen (AID 1133); settings: FGF2, fluorescence 635/667, higher = more signal
[7] = JC-1 mitochondrial potential readout, lung cancer cells – cell-based, A549, JC-1 fluorescence, basal, 24 h, 100 nL, profiling panel (AID 1138); settings: higher = more signal;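 further: A549 lung adenocarcinoma cells under basal conditions with no added stimulus; test concentration not given here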
Lefty1 = Lefty1 protein binding to printed compounds – biochemical, small-molecule microarray, 635/667 nm fluorescence, primary screen (AID 1139); settings: fluorescence 635/667, higher = more signal
[8] = test system: wheat germ agglutinin (Triticum aestivum), Alexa647-labelled; experiment: Alexa647-WGA lectin binding to printed small molecules – biochemical, small-molecule microarray, 635/667 nm fluorescence, artefact control for SMM control-protein annotation, profiling panel (AID 1140); settings: WGA-A647 binding, 635 nm fluorescence, higher = more signal;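 further: score merges 667 nm feature emission with signal to noise over triplicate slides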
[9] = biological target: Luciferin 4-monooxygenase (Photinus pyralis) (UniProt P08659); experiment: inhibition of purified Photinus pyralis luciferase – biochemical, luminescence, purified enzyme, 2006 set, primary screen (AID 1141); settings: purified firefly luciferase, SteadyGlo luminescence, 30 min; higher = more signal, called active from +8 up or from −8 down;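 further: cell-free assay with purified firefly luciferase at 100 ng per well in PBS; test concentration not given here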
[10] = test system: Wnt5a (protein binding on small-molecule microarray); experiment: small molecules binding Wnt5a protein – biophysical, small-molecule microarray, 635/667 nm fluorescence, primary screen (AID 1142); settings: 635 nm fluorescence, higher = more signal;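 further: fluorescence read at 667 nm with signal to noise per printed feature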
[11] = ATP-based viability of Huh7 replicon cells – cell-based, CellTiter-Glo luminescence, basal, 48 h, cytotoxicity control for HCV replication inhibitor project, primary screen (AID 1143); settings: higher = more signal, called active from +8 up or from −8 down;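 further: Huh7 hepatoma cells carrying a hepatitis C replication reporter with no stimulus; test concentration not given here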
[12] = Pseudomonas biofilm growth suppression – PAO1 strain, BacTiter-Glo luminescence, LB-PBS, primary screen (AID 1144); settings: P. aeruginosa PAO1 biofilm, 12 h, higher = more signal
[13] = basal CRE-LacZ reporter activity in PC12 – cell-based, unstimulated, primary screen (AID 1145); settings: no forskolin, luminescence, 4.5 h, higher = more signal, called active from +8 up or from −8 down
[14] = forskolin-driven CRE-LacZ activity in PC12 – cell-based, CRE-LacZ reporter, forskolin-stimulated, primary screen (AID 1146); settings: luminescence, 4.5 h, higher = more signal, called active from +8 up or from −8 down;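 further: PC12 cells with 6xCRE LacZ reporter stimulated by forskolin 10 µM; beta-galactosidase reporter signal reflecting CREB driven transcription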
[15] = biological target: Streptavidin (Streptomyces avidinii) (UniProt P22629); experiment: compounds binding control protein streptavidin – biophysical, small-molecule microarray, 635/667 nm fluorescence, artefact control for SMM compound annotation, primary screen (AID 1147); settings: higher = more signal;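 further: signal reflects streptavidin binding to arrayed compounds as a control protein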
[16] = probe aInhba binding on compound microarray – biochemical, small-molecule microarray, 635/667 nm fluorescence, primary screen (AID 1148); settings: higher = more signal;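 further: score merges 667nm spot fluorescence with signal-to-noise for antibody binding to printed compounds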
Torsin-1A (Homo sapiens) [17] = biological target: Torsin-1A (Homo sapiens) (UniProt O14656); experiment: TOR1A wild-type binding on microarray – cell lysate, small-molecule microarray, lysate, 635/667 nm, primary screen (AID 1149); settings: COS7 hTOR1A-WT lysate, 635 nm fluorescence, higher = more signal
Torsin-1A (Homo sapiens) [18] = biological target: Torsin-1A (Homo sapiens) (UniProt O14656); experiment: torsin A mutant lysate binding on microarrays – cell lysate, small-molecule microarray, COS7 lysate, 635/667 nm fluorescence, primary screen (AID 1150); settings: COS7 hTOR1A mutant lysate, 635 nm fluorescence, higher = more signal;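 further: score pools 667 nm emission and signal to noise measuring lysate protein binding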
[19] = test system: Sonic hedgehog protein (Shh); experiment: Sonic hedgehog microarray binding compounds – biochemical, small-molecule microarray, 635/667 nm fluorescence, primary screen (AID 1151); settings: 635 nm fluorescence, higher = more signal;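 further: Shh protein binding to compounds spotted on small-molecule microarray slides; score combines spot fluorescence intensity with signal-to-noise across triplicate slides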

Sequence of Fibroblast growth factor 2 (Homo sapiens) (P09038 whole entry, looked up): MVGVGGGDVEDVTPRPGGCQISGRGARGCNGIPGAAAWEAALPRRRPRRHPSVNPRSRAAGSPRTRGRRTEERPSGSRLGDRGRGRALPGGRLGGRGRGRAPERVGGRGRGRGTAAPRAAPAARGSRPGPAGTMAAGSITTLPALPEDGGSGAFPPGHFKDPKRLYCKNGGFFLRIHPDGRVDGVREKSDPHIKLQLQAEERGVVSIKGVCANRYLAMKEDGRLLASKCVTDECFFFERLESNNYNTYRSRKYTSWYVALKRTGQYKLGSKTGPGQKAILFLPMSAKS
Sequence of Streptavidin (Streptomyces avidinii) (P22629 whole entry, looked up): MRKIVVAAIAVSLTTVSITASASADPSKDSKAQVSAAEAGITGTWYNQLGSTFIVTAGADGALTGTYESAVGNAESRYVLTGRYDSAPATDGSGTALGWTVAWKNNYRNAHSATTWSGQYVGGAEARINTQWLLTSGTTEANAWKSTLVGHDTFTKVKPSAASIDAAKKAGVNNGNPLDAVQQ
Sequence of Luciferin 4-monooxygenase (Photinus pyralis) (P08659 whole entry, looked up): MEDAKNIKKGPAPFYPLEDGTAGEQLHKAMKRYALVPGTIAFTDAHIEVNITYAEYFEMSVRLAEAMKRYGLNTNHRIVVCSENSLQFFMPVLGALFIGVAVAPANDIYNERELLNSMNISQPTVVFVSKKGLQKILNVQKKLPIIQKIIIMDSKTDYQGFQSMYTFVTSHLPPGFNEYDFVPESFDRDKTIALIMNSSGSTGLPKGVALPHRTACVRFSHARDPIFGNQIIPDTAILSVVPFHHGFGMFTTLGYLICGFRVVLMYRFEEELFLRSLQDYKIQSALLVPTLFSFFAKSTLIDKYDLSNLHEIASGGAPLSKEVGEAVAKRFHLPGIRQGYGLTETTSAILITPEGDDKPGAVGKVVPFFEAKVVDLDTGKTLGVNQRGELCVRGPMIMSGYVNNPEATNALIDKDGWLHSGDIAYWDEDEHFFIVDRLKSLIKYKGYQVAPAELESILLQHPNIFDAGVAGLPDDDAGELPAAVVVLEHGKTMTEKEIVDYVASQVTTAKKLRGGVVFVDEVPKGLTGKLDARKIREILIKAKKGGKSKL
Sequence of Focal adhesion kinase 1 (Homo sapiens) (Q05397 whole entry, looked up): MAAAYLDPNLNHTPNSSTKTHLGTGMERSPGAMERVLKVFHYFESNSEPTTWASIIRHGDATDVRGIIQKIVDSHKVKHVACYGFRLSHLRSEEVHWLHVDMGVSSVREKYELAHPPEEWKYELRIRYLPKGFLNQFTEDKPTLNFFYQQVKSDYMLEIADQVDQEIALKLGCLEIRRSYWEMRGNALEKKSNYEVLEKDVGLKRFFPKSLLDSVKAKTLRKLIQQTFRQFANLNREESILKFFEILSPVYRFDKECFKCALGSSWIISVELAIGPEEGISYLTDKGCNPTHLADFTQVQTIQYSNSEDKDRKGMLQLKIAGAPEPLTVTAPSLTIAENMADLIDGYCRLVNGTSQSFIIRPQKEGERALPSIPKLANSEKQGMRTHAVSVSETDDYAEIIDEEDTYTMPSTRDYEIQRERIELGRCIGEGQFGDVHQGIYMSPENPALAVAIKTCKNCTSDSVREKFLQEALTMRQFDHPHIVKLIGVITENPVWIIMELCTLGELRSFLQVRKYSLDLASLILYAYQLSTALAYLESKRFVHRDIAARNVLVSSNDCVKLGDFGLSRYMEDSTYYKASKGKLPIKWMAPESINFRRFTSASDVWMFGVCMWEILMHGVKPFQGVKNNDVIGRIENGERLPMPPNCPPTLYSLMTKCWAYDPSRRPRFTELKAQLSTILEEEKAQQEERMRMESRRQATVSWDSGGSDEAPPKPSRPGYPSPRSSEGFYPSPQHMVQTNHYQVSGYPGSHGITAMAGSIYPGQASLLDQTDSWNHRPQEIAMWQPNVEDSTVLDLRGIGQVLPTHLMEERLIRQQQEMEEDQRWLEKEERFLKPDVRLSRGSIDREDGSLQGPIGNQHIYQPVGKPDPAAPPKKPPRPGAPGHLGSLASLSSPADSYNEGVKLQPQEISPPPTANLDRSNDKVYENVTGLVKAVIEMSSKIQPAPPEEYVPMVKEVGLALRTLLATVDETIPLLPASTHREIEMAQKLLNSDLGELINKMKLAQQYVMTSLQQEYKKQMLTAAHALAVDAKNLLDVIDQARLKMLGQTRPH
Sequence of Torsin-1A (Homo sapiens) (O14656 whole entry, looked up): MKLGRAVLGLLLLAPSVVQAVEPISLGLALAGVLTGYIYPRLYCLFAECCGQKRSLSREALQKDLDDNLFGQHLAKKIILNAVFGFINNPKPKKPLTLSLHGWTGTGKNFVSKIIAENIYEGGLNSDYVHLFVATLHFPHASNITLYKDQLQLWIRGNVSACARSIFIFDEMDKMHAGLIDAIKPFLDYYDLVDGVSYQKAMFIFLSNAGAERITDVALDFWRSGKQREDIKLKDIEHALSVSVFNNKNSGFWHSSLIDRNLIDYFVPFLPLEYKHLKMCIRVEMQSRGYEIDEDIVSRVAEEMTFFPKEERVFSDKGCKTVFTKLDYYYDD
Sequence of Follistatin (Homo sapiens) (P19883 whole entry, looked up): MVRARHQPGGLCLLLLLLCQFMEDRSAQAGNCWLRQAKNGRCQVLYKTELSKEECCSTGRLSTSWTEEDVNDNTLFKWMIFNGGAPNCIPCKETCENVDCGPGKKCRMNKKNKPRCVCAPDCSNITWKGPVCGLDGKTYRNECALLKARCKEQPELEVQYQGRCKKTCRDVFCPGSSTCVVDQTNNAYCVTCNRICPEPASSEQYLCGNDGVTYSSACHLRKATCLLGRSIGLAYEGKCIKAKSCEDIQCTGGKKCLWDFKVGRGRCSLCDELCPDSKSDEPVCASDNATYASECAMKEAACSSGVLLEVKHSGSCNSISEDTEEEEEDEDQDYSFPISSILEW

| Structure (SMILES) | composite z-score [1] | composite z-score [2] | composite z-score [3] | composite z-score [4] | composite z-score [5] | composite z-score [6] | z-score [7] | composite z-score (Lefty1) | composite z-score [8] | z-score [9] | composite z-score [10] | z-score [11] | z-score [12] | z-score [13] | z-score [14] | composite z-score [15] | composite z-score [16] | composite z-score (Torsin-1A (Homo sapiens) [17]) | composite z-score (Torsin-1A (Homo sapiens) [18]) | composite z-score [19] |
| --- | --- | --- | --- | --- | --- | --- | --- | --- | --- | --- | --- | --- | --- | --- | --- | --- | --- | --- | --- | --- |
| C=CCOC(=O)[C@H]1[C@@H]2C(=O)O[C@@H](c3ccccc3)[C@@H](c3ccccc3)N2[C@@H](c2ccc(OCCOC(=O)[C@@H]3C[C@@H]4C(=O)N[C@@H](CCCCNC(C)=O)C(=O)N4[C@@H]3c3ccc(O)cc3)cc2)[C@]12C(=O)Nc1ccc(I)cc12 | 1.66 | 1.21 | 0.736 | 0.468 | 1.32 | 1.49 | -1.38 | 0.752 | 0.0621 | -0.875 (inactive) | 0.804 | -0.257 (inactive) | 0.272 (inactive) | 0.143 (inactive) | 0.236 (inactive) | -0.139 | 0.225 | 1.25 | 1.15 | 2.21 |
| COC(=O)c1c(CC[C@@H](CO)NC(=O)N[C@H](Cn2cc(C3(O)CCCCC3)nn2)C(C)C)oc(C(C)=O)c1C(=O)OC | 1.56 | 0.737 | -0.0722 | 0.627 | 1.23 | 1.26 | 0.131 | 1.23 | 0.947 | -0.0595 (inactive) | 0.359 | -2.81 (inactive) | -0.875 (inactive) | 1.34 (inactive) | -1.13 (inactive) | 1.31 | -0.0523 | 0.881 | 0.756 | 1.59 |
| CCC[C@@H]1C[C@@]1(CCC)[C@@H](NC(=O)OCc1ccccc1)c1ccc(-c2ccccc2)cc1 | -0.526 | -0.691 | -0.278 | -1.37 | 0.136 | -0.824 | 0.289 | -0.543 | -0.693 | -0.765 (inactive) | -0.189 | -1.28 (inactive) | -0.0658 (inactive) | -0.375 (inactive) | 0.785 (inactive) | -0.504 | -0.12 | -0.301 | -0.928 | -0.895 |
| O=C1C2C=CC(C(O)c3ccc(F)cc3)N(n3cnnc3)C2C(=O)N1Cc1ccccc1 (stereo not given) | -0.782 | -0.657 | -0.284 | -0.48 | -0.524 | -0.529 | -1.3 | -0.881 | -0.271 | 1.24 (inactive) | -0.0707 | -3.57 (inactive) | -0.488 (inactive) | -0.527 (inactive) | -0.0197 (inactive) | -0.0183 | 0.0383 | -0.216 | 0.461 | -0.428 |
| CC1CC/C=C\[C@H]2OC34C=CCN(C(C)C)C(=O)[C@H]3N(CCCCCCO)C(=O)[C@@H]4C2C(=O)O1 (stereo not given in full) | -0.641 | -1.09 | -0.278 | -1.25 | -0.583 | -1.09 | 0.378 | -0.547 | -0.451 | -3.19 (inactive) | -0.574 | -0.183 (inactive) | -1.31 (inactive) | -0.342 (inactive) | -0.816 (inactive) | -0.931 | -0.323 | -1.83 | -1.19 | -0.159 |
| CCOC(=O)[C@H]1[C@@H]2C(=O)N3CCC[C@H]3[C@H](O[Si](C(C)C)(C(C)C)C(C)C)[C@H]2C=C2CCN(S(=O)(=O)c3ccc(C)cc3)C[C@H]21 | 0.173 | 0.837 | -0.268 | 0.938 | 0.727 | 0.143 | 1.8 | 0.672 | 0.255 | -0.404 (inactive) | 0.0328 | -5.75 (inactive) | 0.426 (inactive) | 0.673 (inactive) | 0.986 (inactive) | 1.03 | -0.0468 | 0.353 | 0.163 | 1.58 |
| CC(C)C(=C=CC[C@H](O)c1ccc(OCCO)cc1)C[C@H](O)c1ccccn1 | 0.923 | 0.955 | 0.104 | 0.3 | 0.135 | -0.139 | 1.51 | 0.334 | 0.0804 | -2.27 (inactive) | 0.149 | -1.8 (inactive) | -0.576 (inactive) | 5.48 (inactive) | -1.06 (inactive) | -0.573 | -0.0986 | 0.743 | 0.995 | 0.823 |
| CC(C)N1C(=O)c2ccccc2[C@@H](C(=O)NC2CC2)[C@@H]1c1ccc(CO)cc1 | 1.89 | 0.934 | -0.361 | 0.868 | 1.04 | 1.08 | 1.04 | 0.147 | 0.22 | -0.161 (inactive) | 0.302 | -0.264 (inactive) | -0.226 (inactive) | 0.001 (inactive) | -0.3 (inactive) | 0.381 | -0.0059 | 0.775 | 0.852 | 0.531 |
| Cc1ccc(S[C@]2(C(=O)O)CC(=O)N(C3Cc4ccccc4C3)[C@@H]2c2ccc(CO)cc2)cc1 | 3.14 | 0.246 | 0.583 | -0.428 | -0.987 | -0.306 | 0.225 | -0.889 | -0.339 | -0.675 (inactive) | -0.127 | 0.121 (inactive) | 0.0572 (inactive) | 0.001 (inactive) | 0.629 (inactive) | -0.395 | 0.0018 | 0.794 | 0.431 | -0.3 |
| O=C(NCC(F)(F)F)[C@@H]1c2ccccc2C(=O)N(Cc2cc(F)cc(C(F)(F)F)c2)[C@H]1c1ccc(CO)cc1 | 0.44 | -0.178 | -0.385 | -0.78 | -0.682 | -0.843 | -1.37 | -1.24 | -0.948 | 1.08 (inactive) | -0.328 | -1.77 (inactive) | -1.38 (inactive) | -0.529 (inactive) | 0.861 (inactive) | -1.24 | -0.128 | -1.73 | -1.22 | -1.09 |

Source: PubChem BioAssay
